Screening results as filed in PubChem.
HT1080 IDH1KD tx – HT-1080 IDH1 knockdown cell toxicity (counter line). hit rate 2% among 360,000. HT-1080 IDH1 knockdown viability, ATP luminescence, 48 h. Potency, µM (highest dose often 46.1 µM), actives largely listed as cytotoxic
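In this qHTS, HT-1080 cells depleted of IDH1 are exposed for 48 h at 37 °C to compound titrations. Toxicity is scored from CellTiter-Glo luminescence, with DMSO as full viability and medium alone as none.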
DT40 TDP1 no CPT – qHTS for Inhibitors of human tyrosyl-DNA phosphodiesterase 1 (TDP1): qHTS in cells in absence of CPT; Potency, µM (titrated, usually from 46.2 µM), actives largely listed as inhibitors; hit rate 15% among 420,000; AID 686978, 2013; DT40 Tdp1-/- hTDP1 cells, no CPT, ATP luminescence, 48 h; further: nearly all actives have a fitted effect of over 55% in size
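DT40 Tdp1-/-;hTDP1 cells, no CPT (DMSO vehicle only), 400 cells/well; compounds pin-transferred; ≥48 hr, 37 °C; CellTiter-Glo 30 min RT dark, luminescence read.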
ELG1 DNA repair – inhibitors of ELG1-dependent DNA repair in HEK293T cells; HEK293T ELG1-luciferase reporter, luminescence, 16 h; DNA damage induced by 5-fluorouridine; Potency, µM (highest dose often 46.1 µM), most hits filed as inhibitors; hit rate 2.3% among 330,000; AID 504467; further: nearly all actives have a fitted effect of over 55% in size
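In this reporter screen, reduction of luminescence relative to DMSO vehicle indicated activity. Compounds and 5-fluorouridine were added together to 2,000 cells per well, incubated for 16 hr at 37 °C, then developed with ONE-Glo.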
DT40 TDP1 CPT – DT40-hTDP1 cell growth loss with CPT | chicken DT40 Tdp1-/-;hTDP1 cells + 20 nM CPT, ATP luminescence, 48 h | Potency, µM (top dose mostly 46.2 µM), usual class: inhibitors | hit rate 12% among 420,000 | AID 686979; further: nearly all actives have a fitted effect of over 55% in size
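Cell growth measured by CellTiter-Glo luminescence after a minimum 48 h, 37 C compound exposure with 20 nM CPT in Tdp1-knockout DT40 cells stably expressing hTDP1, seeded 400/well; qHTS titration format.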
HT1080NT lethal – kills 2HG-producing HT-1080-NT fibrosarcoma cells; HT-1080-NT fibrosarcoma viability, CellTiter-Glo ATP luminescence, 48 h; Potency, µM (doses to about 46.1 µM), actives largely listed as cytotoxic; hit rate 1.6% among 360,000; AID 686970;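 further: NT is the 2HG producing partner of a matched IDH1 knockdown line; nearly all actives have a fitted effect of over 55% in size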
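Viability of the 2HG-overproducing fibrosarcoma line after 48 hours of compound exposure at 37 degrees C was determined by luminescence with CellTiter-Glo, and concentration-effect curves were then fitted and categorized.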
IL-1B inflam inh – inflammasome signaling inhibition, IL-1 beta readout; THP-1 LPS/ATP IL-1B secretion, AlphaLISA, 16 h; hits give low values; AID 743279; activity change, % at 57.5 µM; hit rate 4.7% among 360,000; in the data active means activity change below about -50%; inconclusive means mostly about -30% to -49%
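Secreted IL-1B measured by AlphaLISA bead assay after 16 h compound exposure of THP-1 cells; compounds (final up to 57.5 uM) added 1 h before LPS (250 ng/mL) and ATP (1.25 mM) stimulation; lower signal means less secretion.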
Large screens that a line does not name were inactive. Sampled rows, rich in hits. Any-hit rate of the full collection: about 19%. Unless noted, the call rests on the fitted dose curve; in most records, active means well fitted curve in the direction sought with a large enough effect; inconclusive means small, poorly fitted or top-dose-only effect, or another doubt; inactive means no such curve, though single readings can be large; an effect the other way counts as inactive or inconclusive.

Cc1nc2cc(C(F)(F)F)ccc2n1CCNc1nc(-c2ccc(F)cc2)cs1	DT40 TDP1 no CPT inconclusive, DT40 TDP1 CPT inconclusive
Cc1ccc(NC(=O)CCC(=O)NNC(=O)c2ccccc2[N+](=O)[O-])c(C)c1	none
CCCNC(=O)c1ccc(Cn2c(=O)c3cccn3c3cccnc32)cc1	none (no result: HT1080 IDH1KD tx, ELG1 DNA repair, HT1080NT lethal, IL-1B inflam inh)
O=C(COC(=O)c1nc(Cl)ccc1Cl)NNC(=O)c1cccs1	none
CC(=O)OCC(=O)C1(O)CCC2C3CCC4=CC(=O)CCC4(C)C3C(O)CC21C (stereo unspecified)	HT1080 IDH1KD tx inconclusive, DT40 TDP1 CPT inconclusive, HT1080NT lethal inconclusive, IL-1B inflam inh inconclusive (no result: ELG1 DNA repair)
N#Cc1ccccc1COC(=O)c1ccc2c(c1)OCCO2	ELG1 DNA repair inconclusive, DT40 TDP1 CPT inconclusive, IL-1B inflam inh -50
COc1ccc(/C=C/C(=O)c2cc3cccc(OC)c3oc2=O)cc1	DT40 TDP1 no CPT 23µM, DT40 TDP1 CPT inconclusive
OCCN1CCN(c2ncnc3c2sc2nc(N4CCOCC4)c4c(c23)CCC4)CC1	DT40 TDP1 no CPT 20.6µM, ELG1 DNA repair inconclusive, DT40 TDP1 CPT inconclusive, HT1080NT lethal inconclusive, IL-1B inflam inh -76.8
CCOC(=O)N1CCC(NC(=O)c2c(C)nn(-c3cccc(C)c3)c2-n2cccc2)CC1	DT40 TDP1 no CPT 18µM, DT40 TDP1 CPT 21µM (no result: HT1080 IDH1KD tx, ELG1 DNA repair, HT1080NT lethal, IL-1B inflam inh)
Cc1ccc(Cl)cc1Nc1nc2ccccc2c2nncn12	DT40 TDP1 no CPT 23µM, DT40 TDP1 CPT inconclusive (no result: HT1080 IDH1KD tx, ELG1 DNA repair, HT1080NT lethal, IL-1B inflam inh)
CN(C(=O)C=Cc1ccccc1)c1ccccc1	none (no result: ELG1 DNA repair)
COc1ccc(OC)c(NC(=O)CSc2ncnc3c2cnn3-c2ccccc2Cl)c1	DT40 TDP1 no CPT 1.3µM, ELG1 DNA repair 9.2µM, DT40 TDP1 CPT 2.1µM, IL-1B inflam inh -79
CC(C)CNC(=S)NNC(=O)c1csc2c1CCCC2	HT1080 IDH1KD tx inconclusive, DT40 TDP1 no CPT inconclusive, DT40 TDP1 CPT inconclusive, HT1080NT lethal 8.9µM, IL-1B inflam inh inconclusive
Cc1cc(C)c(NC(=O)CNC(=O)COC(=O)CN2C(=O)NC3(CCCC3)C2=O)c(C)c1	none
COc1ccc(CCN(C)C(=O)c2cc(S(=O)(=O)N3CCCCC3)ccc2Cl)cc1OC	DT40 TDP1 no CPT 23.1µM, DT40 TDP1 CPT inconclusive
CC(N)(C(=O)O)c1cccc(OCc2cccc(Cl)c2)c1 (stereo unspecified)	IL-1B inflam inh inconclusive
Cc1ccc(C(=O)COC(=O)CSc2cccc3cccnc23)c(C)c1	DT40 TDP1 CPT inconclusive, IL-1B inflam inh -87.8 (no result: ELG1 DNA repair)
COc1ccc(CNC(=O)c2ccc3c(c2)CCN3S(=O)(=O)c2ccccc2)cc1	DT40 TDP1 no CPT 18µM, DT40 TDP1 CPT 12µM (no result: HT1080 IDH1KD tx, ELG1 DNA repair, HT1080NT lethal, IL-1B inflam inh)
CC(NC(=O)c1ccc2c(c1)OCO2)C(c1cccs1)N1CCN(c2ccccc2)CC1 (stereo unspecified)	HT1080 IDH1KD tx inconclusive, DT40 TDP1 no CPT 18µM, ELG1 DNA repair inconclusive, DT40 TDP1 CPT inconclusive
O=C(COC(=O)c1ccccc1C(=O)c1ccc(Cl)cc1)NC(c1ccccc1)c1ccccc1	DT40 TDP1 no CPT 15µM, DT40 TDP1 CPT 12µM
CCCc1c(-c2cccc(Br)c2)ncn1Cc1ccccc1OC	HT1080 IDH1KD tx inconclusive, DT40 TDP1 no CPT 21µM, DT40 TDP1 CPT inconclusive, HT1080NT lethal inconclusive (no result: ELG1 DNA repair)
NC(=S)N=Nc1c(O)n(CCCl)c2ccc(Br)cc12	DT40 TDP1 no CPT 23µM, ELG1 DNA repair 15µM, DT40 TDP1 CPT 16µM, IL-1B inflam inh -101
Cc1ccc(COc2ccc(-c3cc(C(F)(F)F)n4nc(C)cc4n3)cc2)cc1	none (no result: HT1080 IDH1KD tx, ELG1 DNA repair, HT1080NT lethal, IL-1B inflam inh)
COc1ccc(N2C(=O)CC(SCC(=O)O)C2=O)cc1 (stereo unspecified)	none
COc1ccc(C(=O)Oc2cc3c4c(c2)C(C)=CC(C)(C)N4C(=O)C3=O)cc1OC	DT40 TDP1 no CPT 3.3µM, ELG1 DNA repair inconclusive, DT40 TDP1 CPT 4.6µM
CCN1CCN(S(=O)(=O)c2ccc(Cl)c(C(=O)N(C)C(c3ccccc3)c3ccccc3)c2)CC1	DT40 TDP1 no CPT inconclusive, DT40 TDP1 CPT inconclusive, IL-1B inflam inh -75.4
CCS(=O)c1ccccc1C(=O)OC(C)C(=O)Nc1ccc(S(=O)(=O)N2CCCC2)cc1 (stereo unspecified)	DT40 TDP1 no CPT inconclusive, DT40 TDP1 CPT 13µM
CC(C)NC1=C(Cl)C(=O)c2ccccc2C1=O	HT1080 IDH1KD tx 7.08µM, DT40 TDP1 no CPT inconclusive, DT40 TDP1 CPT 18.4µM, HT1080NT lethal inconclusive
O=C(OCc1nnc(-c2ccc([N+](=O)[O-])cc2)o1)c1ccc(F)c(S(=O)(=O)N2CCOCC2)c1	DT40 TDP1 CPT inconclusive
Cn1cc(CN2CCC(n3nccc3NC(=O)c3ccccc3Cl)CC2)c2ccccc21	HT1080 IDH1KD tx inconclusive, DT40 TDP1 no CPT inconclusive, HT1080NT lethal inconclusive, IL-1B inflam inh -82
Cc1nc(SCc2nc3ccc(C(=O)c4ccccc4)cc3[nH]2)c2oc3ccccc3c2n1	ELG1 DNA repair 4.6µM (no result: HT1080 IDH1KD tx, DT40 TDP1 no CPT, DT40 TDP1 CPT, HT1080NT lethal, IL-1B inflam inh)
O=C(CN1CCN(C(=O)c2ccc(-c3nc4ccccc4s3)o2)CC1)Nc1ccccc1Cl	DT40 TDP1 no CPT inconclusive, ELG1 DNA repair inconclusive, DT40 TDP1 CPT inconclusive
O=C(c1ccco1)N1CCN(Cc2nnc(-c3cccc(Cl)c3)o2)CC1	none
